Experiments:
Experiment in all cases: SPOT peptide array binding signal intensity (averaged, normalized) (arbitrary units (background-subtracted, floor 0; scale differs between SH3 domains)); higher = stronger binding of the SH3 domain to the peptide
AgAbp1 = molecular target: AgAbp1
Procedure, shortened: (§1)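 SH3 domains from four yeast species were expressed as GST fusions in E. coli BL21(DE3) and purified on glutathione Sepharose. Each was incubated at 10 μg/ml overnight at 4°C in TBS-based blocking buffer on cellulose membranes bearing synthetic 15-mer peptides, in which serines replaced cysteines. Bound protein was detected with anti-GST antibody, an HRP anti-mouse secondary and luminol, then imaged and quantified with Genespotter. The binding signal is the normalized, background-subtracted spot intensity averaged over replicates, in arbitrary units that are not the same from one domain to another.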

AgBbc1 = molecular target: AgBbc1
Procedure, shortened: as §1

AgBem1-D1 = molecular target: AgBem1-D1
Procedure, shortened: as §1

AgBzz1-D1 = molecular target: AgBzz1-D1
Procedure, shortened: as §1

AgBzz1-D2 = molecular target: AgBzz1-D2
Procedure, shortened: as §1

AgCyk3 = molecular target: AgCyk3
Procedure, shortened: as §1

AgFus1 = molecular target: AgFus1
Procedure, shortened: as §1

AgHof1 = molecular target: AgHof1
Procedure, shortened: as §1

AgHse1 = molecular target: AgHse1
Procedure, shortened: as §1

AgLsb1 = molecular target: AgLsb1
Procedure, shortened: as §1

AgLsb4 = molecular target: AgLsb4
Procedure, shortened: as §1

AgMyo5 = molecular target: AgMyo5
Procedure, shortened: as §1

AgNbp2 = molecular target: AgNbp2
Procedure, shortened: as §1

AgRvs167 = molecular target: AgRvs167
Procedure, shortened: as §1

AgSho1 = molecular target: AgSho1
Procedure, shortened: as §1

AgSla1-D1-D2 = molecular target: AgSla1-D1-D2
Procedure, shortened: as §1

AgSla1-D3 = molecular target: AgSla1-D3
Procedure, shortened: as §1

CaAbp1-D1 = molecular target: CaAbp1-D1
Procedure, shortened: as §1

CaAbp1-D2 = molecular target: CaAbp1-D2
Procedure, shortened: as §1

CaBbc1 = molecular target: CaBbc1
Procedure, shortened: as §1

CaBem1-D1 = molecular target: CaBem1-D1
Procedure, shortened: as §1

CaBzz1-D1 = molecular target: CaBzz1-D1
Procedure, shortened: as §1

CaBzz1-D2 = molecular target: CaBzz1-D2
Procedure, shortened: as §1

CaCyk3 = molecular target: CaCyk3
Procedure, shortened: as §1

CaFus1 = molecular target: CaFus1
Procedure, shortened: as §1

CaHof1 = molecular target: CaHof1
Procedure, shortened: as §1

CaHse1 = molecular target: CaHse1
Procedure, shortened: as §1

CaLsb1 = molecular target: CaLsb1
Procedure, shortened: as §1

CaLsb4 = molecular target: CaLsb4
Procedure, shortened: as §1

CaMyo5 = molecular target: CaMyo5
Procedure, shortened: as §1

CaNbp2 = molecular target: CaNbp2
Procedure, shortened: as §1

CaRvs167 = molecular target: CaRvs167
Procedure, shortened: as §1

CaRvs167-3 = molecular target: CaRvs167-3
Procedure, shortened: as §1

CaSho1 = molecular target: CaSho1
Procedure, shortened: as §1

CaSla1-D1-D2 = molecular target: CaSla1-D1-D2
Procedure, shortened: as §1

CaSla1-D3 = molecular target: CaSla1-D3
Procedure, shortened: as §1

ScAbp1 = molecular target: ScAbp1
Procedure, shortened: as §1

ScBbc1 = molecular target: ScBbc1
Procedure, shortened: as §1

ScBem1-D1 = molecular target: ScBem1-D1
Procedure, shortened: as §1

ScBzz1-D1 = molecular target: ScBzz1-D1
Procedure, shortened: as §1

ScBzz1-D2 = molecular target: ScBzz1-D2
Procedure, shortened: as §1

ScCyk3 = molecular target: ScCyk3
Procedure, shortened: as §1

ScFus1 = molecular target: ScFus1
Procedure, shortened: as §1

ScHof1 = molecular target: ScHof1
Procedure, shortened: as §1

ScHse1 = molecular target: ScHse1
Procedure, shortened: as §1

ScLsb1 = molecular target: ScLsb1
Procedure, shortened: as §1

ScLsb2 = molecular target: ScLsb2
Procedure, shortened: as §1

ScLsb3 = molecular target: ScLsb3
Procedure, shortened: as §1

ScLsb4 = molecular target: ScLsb4
Procedure, shortened: as §1

ScMyo3 = molecular target: ScMyo3
Procedure, shortened: as §1

ScMyo5 = molecular target: ScMyo5
Procedure, shortened: as §1

ScNbp2 = molecular target: ScNbp2
Procedure, shortened: as §1

ScPex13 = molecular target: ScPex13
Procedure, shortened: as §1

ScRvs167 = molecular target: ScRvs167
Procedure, shortened: as §1

ScSho1 = molecular target: ScSho1
Procedure, shortened: as §1

ScSla1-D1-D2 = molecular target: ScSla1-D1-D2
Procedure, shortened: as §1

ScSla1-D3 = molecular target: ScSla1-D3
Procedure, shortened: as §1

SpAbp1-D1 = molecular target: SpAbp1-D1
Procedure, shortened: as §1

SpBbc1 = molecular target: SpBbc1
Procedure, shortened: as §1

SpBzz1-D1 = molecular target: SpBzz1-D1
Procedure, shortened: as §1

B1: unnamed (peptide)
chain: EAEEAAPQLPSRSSA
Question: For B1, which “SPOT peptide array binding signal intensity” value (AgAbp1) is on record?
Answer: The value was 7.

Question: What about the “SPOT peptide array binding signal intensity” value (AgBbc1) of the same binder?
Answer: The value was at most 0.

Question: And the “SPOT peptide array binding signal intensity” value (AgBem1-D1)?
Answer: The value was at most 0.

Question: And the “SPOT peptide array binding signal intensity” value (AgBzz1-D1)?
Answer: Its value is 8.5.

Question: What about the “SPOT peptide array binding signal intensity” value (AgBzz1-D2) of the same binder?
Answer: The value was 8.5.

Question: And the “SPOT peptide array binding signal intensity” value (AgCyk3)?
Answer: The value was at most 0.

Question: What about the “SPOT peptide array binding signal intensity” value (AgFus1) of the same binder?
Answer: Its value is 8.

Question: And the “SPOT peptide array binding signal intensity” value (AgHof1)?
Answer: Its value is 0.5.

Question: What about the “SPOT peptide array binding signal intensity” value (AgHse1) of the same binder?
Answer: The value was 3.5.

Question: And the “SPOT peptide array binding signal intensity” value (AgLsb1)?
Answer: Its value is 16.

Question: And the “SPOT peptide array binding signal intensity” value (AgLsb4)?
Answer: The value was 3510.

Question: What about the “SPOT peptide array binding signal intensity” value (AgMyo5) of the same binder?
Answer: Its value is at most 0.

Question: What about the “SPOT peptide array binding signal intensity” value (AgNbp2) of the same binder?
Answer: Its value is at most 0.

Question: And the “SPOT peptide array binding signal intensity” value (AgRvs167)?
Answer: The value was 11.3.

Question: And the “SPOT peptide array binding signal intensity” value (AgSho1)?
Answer: The value was at most 0.

Question: And the “SPOT peptide array binding signal intensity” value (AgSla1-D1-D2)?
Answer: The value was at most 0.

Question: What about the “SPOT peptide array binding signal intensity” value (AgSla1-D3) of the same binder?
Answer: The value was 2.

Question: What about the “SPOT peptide array binding signal intensity” value (CaAbp1-D1) of the same binder?
Answer: The value was at most 0.

Question: What about the “SPOT peptide array binding signal intensity” value (CaAbp1-D2) of the same binder?
Answer: Its value is at most 0.

Question: What about the “SPOT peptide array binding signal intensity” value (CaBbc1) of the same binder?
Answer: The value was at most 0.

Question: What about the “SPOT peptide array binding signal intensity” value (CaBem1-D1) of the same binder?
Answer: The value was at most 0.

Question: What about the “SPOT peptide array binding signal intensity” value (CaBzz1-D1) of the same binder?
Answer: Its value is 1.

Question: And the “SPOT peptide array binding signal intensity” value (CaBzz1-D2)?
Answer: The value was 3.25.

Question: And the “SPOT peptide array binding signal intensity” value (CaCyk3)?
Answer: Its value is at most 0.

Question: And the “SPOT peptide array binding signal intensity” value (CaFus1)?
Answer: Its value is 5.

Question: And the “SPOT peptide array binding signal intensity” value (CaHof1)?
Answer: Its value is 0.25.

Question: And the “SPOT peptide array binding signal intensity” value (CaHse1)?
Answer: Its value is 6.75.

Question: What about the “SPOT peptide array binding signal intensity” value (CaLsb1) of the same binder?
Answer: Its value is 1.75.

Question: And the “SPOT peptide array binding signal intensity” value (CaLsb4)?
Answer: The value was 6000.

Question: What about the “SPOT peptide array binding signal intensity” value (CaMyo5) of the same binder?
Answer: The value was 1.

Question: What about the “SPOT peptide array binding signal intensity” value (CaNbp2) of the same binder?
Answer: The value was at most 0.

Question: And the “SPOT peptide array binding signal intensity” value (CaRvs167)?
Answer: The value was 340.

Question: What about the “SPOT peptide array binding signal intensity” value (CaRvs167-3) of the same binder?
Answer: The value was 6.25.

Question: And the “SPOT peptide array binding signal intensity” value (CaSho1)?
Answer: The value was at most 0.

Question: What about the “SPOT peptide array binding signal intensity” value (CaSla1-D1-D2) of the same binder?
Answer: Its value is at most 0.

Question: And the “SPOT peptide array binding signal intensity” value (CaSla1-D3)?
Answer: Its value is at most 0.

Question: What about the “SPOT peptide array binding signal intensity” value (ScAbp1) of the same binder?
Answer: The value was 6.

Question: And the “SPOT peptide array binding signal intensity” value (ScBbc1)?
Answer: Its value is at most 0.

Question: And the “SPOT peptide array binding signal intensity” value (ScBem1-D1)?
Answer: Its value is at most 0.

Question: What about the “SPOT peptide array binding signal intensity” value (ScBzz1-D1) of the same binder?
Answer: The value was 9.

Question: And the “SPOT peptide array binding signal intensity” value (ScBzz1-D2)?
Answer: The value was 10.

Question: And the “SPOT peptide array binding signal intensity” value (ScCyk3)?
Answer: Its value is 1.

Question: And the “SPOT peptide array binding signal intensity” value (ScFus1)?
Answer: Its value is at most 0.

Question: And the “SPOT peptide array binding signal intensity” value (ScHof1)?
Answer: Its value is 4.25.

Question: What about the “SPOT peptide array binding signal intensity” value (ScHse1) of the same binder?
Answer: Its value is at most 0.

Question: What about the “SPOT peptide array binding signal intensity” value (ScLsb1) of the same binder?
Answer: The value was 283.

Question: And the “SPOT peptide array binding signal intensity” value (ScLsb2)?
Answer: Its value is 12.5.

Question: And the “SPOT peptide array binding signal intensity” value (ScLsb3)?
Answer: Its value is 7150.

Question: And the “SPOT peptide array binding signal intensity” value (ScLsb4)?
Answer: Its value is 3370.

Question: What about the “SPOT peptide array binding signal intensity” value (ScMyo3) of the same binder?
Answer: Its value is at most 0.

Question: What about the “SPOT peptide array binding signal intensity” value (ScMyo5) of the same binder?
Answer: Its value is at most 0.

Question: And the “SPOT peptide array binding signal intensity” value (ScNbp2)?
Answer: The value was at most 0.

Question: And the “SPOT peptide array binding signal intensity” value (ScPex13)?
Answer: Its value is 128.

Question: And the “SPOT peptide array binding signal intensity” value (ScRvs167)?
Answer: The value was 1500.

Question: What about the “SPOT peptide array binding signal intensity” value (ScSho1) of the same binder?
Answer: The value was at most 0.

Question: And the “SPOT peptide array binding signal intensity” value (ScSla1-D1-D2)?
Answer: The value was 7.

Question: And the “SPOT peptide array binding signal intensity” value (ScSla1-D3)?
Answer: Its value is 0.75.

Question: What about the “SPOT peptide array binding signal intensity” value (SpAbp1-D1) of the same binder?
Answer: Its value is at most 0.

Question: What about the “SPOT peptide array binding signal intensity” value (SpBbc1) of the same binder?
Answer: The value was at most 0.

Question: What about the “SPOT peptide array binding signal intensity” value (SpBzz1-D1) of the same binder?
Answer: Its value is at most 0.
